Reference: PubChem BioAssay AID1645878 (National Center for Advancing Translational Sciences (NCATS), 2021)
The other results are listed elsewhere or left out. Results filed as inconclusive are left out. Activity calls are given as the source filed them. The call rests on the fitted dose curve; in most records, active means well fitted inhibition curve with a large enough effect; inconclusive means small, poorly fitted or top-dose-only effect; inactive means no such curve, though single readings can be large or run the other way.

target: Nicotinamide N-methyltransferase (Homo sapiens) (UniProt P40261); assay: Counterscreen qHTS for Inhibitors of N-terminal methyltransferase 1 (NTMT1): NNMT MTaseGlo assay; conditions: NNMT MTase-Glo luminescence, SAH detection; series mostly up to 57.1 µM
Description: Assay Submitter (PI): Rong Huang Ph.D. Purdue University, West Lafayette, IN 47907 The N-terminal methytransferase 1 is the first methyltransferase that methylates protein alpha-N-amines and plays an important role in regulating cell mitosis, chromatin interactions and DNA repair. It is observed to be over-expressed in various cancer patient tissues like malignant melanoma and colorectal cancer tissues. Knockdown of NTMT1 in cancer cells causes cell mitotic defects and enhances sensitivity to DNA damaging chemotherapeutics. […] These critical cellular processes in which NTMT1 is implicated, coupled with emerging links to cellular dysfunction, strengthen the inference that NTMT1 is a compelling novel anticancer target. […] To address this unmet need, a panel of assay is created and established to enable quantitative high-throughput screening (qHTS) for novel, potent, and selective small molecule NTMT1 inhibitors. […] MTaseGlo Assay is a luminescence screen that measure the activity of methyltransferases based on the reaction product S-adenosyl homocysteine (SAH). […]
Materials: NNMT enzyme, SAM, NA, and control is provided by the Huang laboratory. […] 11; Detection; Luminescence; Plates were read using luminescence optics on a ViewLux detector (PerkinElmer). […]

Nicotinamide N-methyltransferase (Homo sapiens), sequence (P40261 whole entry, looked up): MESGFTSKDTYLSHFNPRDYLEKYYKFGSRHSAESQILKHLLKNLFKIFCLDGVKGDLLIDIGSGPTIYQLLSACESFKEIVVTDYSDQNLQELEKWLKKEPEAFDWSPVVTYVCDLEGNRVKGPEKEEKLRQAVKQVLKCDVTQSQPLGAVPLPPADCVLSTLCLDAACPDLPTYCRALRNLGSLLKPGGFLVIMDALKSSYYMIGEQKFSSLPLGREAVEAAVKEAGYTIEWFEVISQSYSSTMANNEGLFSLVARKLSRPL

| Compound | outcome |
| --- | --- |
| CC(C)(O)c1ccc2c(c1)C(=O)CC1[C@](C)(CO)CCC[C@]21C (some centres not stated) | inactive |
| COc1cc2ncnc(Nc3cccc(Cl)c3F)c2cc1OC(=O)N1CCN(C)C[C@H]1C | inactive |
